Source: PubChem
Shown are actives, neighbours in structure and some others; about 4% of the full set was active somewhere.
TWEAK Fn14 block: inhibitors of TWEAK-Fn14 interaction signaling; TWEAK-stimulated Fn14 reporter cells, luciferase luminescence, 8 h; inhibition, % at 10 µM; 360,000 tested, 2% active; AID 1159606; in the data active means inhibition above about 50%
CF NFkB inh: cystic fibrosis NF-kB activation inhibition; AID 588850; inhibition, % at 5 µM; KKLEB NF-kB-GFP reporter, PAF-induced, GFP fluorescence overnight; 360,000 tested, 0.86% active;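 active means at least 50% inhibition at 5 µM, scaled per plate between neutral and stimulator controls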;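 further: PAF is a Pseudomonas aeruginosa culture filtrate used as stimulus; plate controls were PAF-stimulated DMSO wells for no effect and unstimulated DMSO wells for full effect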
HIF-2a inh: blocks HIF-2a reporter activity. 786-0 RCC cells HIF-2a reporter, luciferase luminescence, overnight. inhibition, % at 18.8 µM. 360,000 tested, 0.72% active. AID 624352;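 active means inhibition of the luminescence signal of 40% or more relative to plate controls, in a single-dose primary screen at 18.75 µM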
KKLEB cytotox: CF airway cell cytotoxicity counter-screen. activity change (cytotoxicity), % at 5 µM. 360,000 tested, 0.36% active. KKLEB CF airway cells viability, ATPlite luminescence, overnight; stronger effect = lower value; cells stimulated with P. aeruginosa culture filtrate. AID 602141;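 active means corrected activity change at or below -50% at 5 µM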
TROY NFkB inh: TROY signaling inhibition; Q293 LMP1-TROYcd NF-kB luciferase reporter, 4 h; inhibition, % at 10 µM; 360,000 tested, 0.98% active; AID 1347056;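 active means compounds whose plate-normalised and pattern-corrected inhibition of the luciferase reporter signal at the single screening dose is 50% or more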
Peg3 promoter: Peg3 promoter activity inhibition; HeLa PEG-Prom luciferase reporter, luminescence, overnight; inhibition, % at 20 µM; 360,000 tested, 1.7% active;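 active means inhibition of at least 50% at 20 µM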
* = called active by the depositor; nt = not tested or not shown.

SMILES	TWEAK Fn14 block	CF NFkB inh	HIF-2a inh	KKLEB cytotox	TROY NFkB inh	Peg3 promoter
CC(SCc1ccccc1)C(=O)Nc1ccc(F)cc1 (configuration not stated)	-0.9	5.6	-41.7	10.5	3.7	-23.9
COC(=O)c1c(C)[nH]c(C(=O)C(C)OC(=O)C2CC(=O)N(c3ccc(C)cc3)C2)c1C (configuration not stated)	24.1	6.1	-2.5	7.5	54.0*	33.9
Cc1sc2nc(SCC(=O)Nc3c(C)n(C)n(-c4ccccc4)c3=O)n(C)c(=O)c2c1C	58.5*	-3.2	16.8	1.5	7.3	16.2
COc1ccc(CCNC(=O)c2cccc(S(=O)(=O)N3CCOCC3)c2)cc1OC	10.4	-14.5	11.1	-9.4	3.8	4.3
O=C(COC(=O)c1ccc2c(c1)C(=O)N(c1cccc3ncccc13)C2=O)c1ccc(Cl)cc1	-34.5	-6.9	-0.3	4.5	30.8	12.8
O=C(N=C1c2ccccc2CN1c1ccc(F)c(F)c1)c1cccnc1	52.3*	-35.1	-108.9	5.4	-48.4	-53.3
Cc1ccc(NC(=O)CSc2nc3c([nH]c4ccccc43)c(=O)n2C)cc1	-1.8	1.7	10.4	6.0	-14.6	54.1*
CCC(=O)Nc1nc(C)c(-c2csc(Nc3ccc(C(=O)O)cc3)n2)s1	1.2	-0.6	11.3	4.3	-33.1	-3.4
Cc1ccc2nc(NC(=O)C3CCN(S(=O)(=O)c4cc([N+](=O)[O-])ccc4Cl)CC3)sc2c1	83.0*	3.9	-80.7	5.5	28.6	-32.2
Cc1c(C(=O)Nc2ccc3c(c2)OCCO3)sc2ncnc(N3CCCCC3C)c12 (configuration not stated)	52.7*	40.9	-128.0	-20.5	47.3	-17.1
Cc1ccc(S(=O)(=O)C=CS(=O)(=O)c2ccc(C)cc2)cc1	4.3	96.5*	52.4*	-37.4	3.4	95.4*
CC(=O)N=c1sc2cc(C)ccc2n1C	51.9*	-9.8	-2.7	-0.3	4.4	-122.7
Cc1ccc(S(=O)(=O)N2CCCCC2)cc1NC(=O)c1ccncc1	16.4	-5.1	12.1	-0.6	5.8	1.1
Cc1ccc2cc(CN(CCc3ccccc3)C(=S)NCCCN(C)C)c(=O)[nH]c2c1	-6.3	5.9	10.3	7.6	24.8	23.0
COc1ccc(N=C2S/C(=C\c3ccc(OC(C)C(=O)O)c(OC)c3)C(=O)N2CCc2c[nH]c3ccccc23)cc1 (configuration not stated)	38.9	16.6	16.7	-5.9	54.3*	5.1
COc1ccc(NC(=O)CN(C)C(=O)/C=C/c2ccc(S(=O)(=O)N3CCCCCC3)cc2)cc1	-12.7	26.1	13.6	-17.3	-7.5	52.1*
COc1ccc(CCn2c(-c3ccco3)nc3ccccc3c2=O)cc1OC	6.8	1.4	-11.2	-0.8	17.9	23.0
CCOC(=O)C1=CC[C@@H](c2ccccc2)N(S(=O)(=O)c2ccc(C)cc2)[C@H]1C#N	-0.1	43.0	-43.5	-16.2	-30.6	-75.2
COc1ccc2c(c1)CC(N1CCN(C)CC1)c1cc(OC)ccc1S2 (configuration not stated)	3.3	24.6	10.6	-14.8	-29.7	68.9*
CC1(C)CC(=O)C(CSC(=O)c2ccccc2)C(=O)C1	13.7	27.1	13.0	1.5	-6.0	-6.2
COCCN1C(=O)/C(=C/c2ccc(Oc3ccc([N+](=O)[O-])cn3)c(OC)c2)SC1=Nc1ccccc1	-11.8	-7.1	-11.3	-12.5	6.5	4.8
COc1ccc(N2CCN(CCNC(=O)c3ccc4nc5ccccc5c(=O)n4c3)CC2)cc1	37.4	1.7	0.5	-15.4	13.3	9.8
Cc1ccc(C(=O)Nc2ccc(S(=O)(=O)NCc3ccco3)cc2)cc1	-6.8	2.9	-60.7	-1.2	-74.9	-36.0
Cc1ccc(O)c(C(=O)C=Cc2ccccc2)c1	53.9*	-8.0	-13.6	2.4	-24.5	-5.8
O=C(NC1CCCCC1)c1noc2c1CCCCC2	54.7*	-2.6	-136.4	0.6	41.9	-160.6
SMILES	TWEAK Fn14 block	CF NFkB inh	HIF-2a inh	KKLEB cytotox	TROY NFkB inh	Peg3 promoter
Cc1ccc(SCC(=O)NNC(=O)CNC(=O)c2ccccc2F)cc1	0.5	-11.8	15.5	6.7	-3.7	-2.0
Cc1nc2ccc(F)cc2cc1C(=O)NCC1CCCO1 (configuration not stated)	32.8	-6.6	13.8	-88.8*	22.9	-1.3
Cc1ccc(NC(=O)C2COc3ccccc3O2)cc1 (configuration not stated)	51.2*	-11.9	-276.8	16.4	-44.6	-239.8
O=[N+]([O-])c1ccc2c(c1)C(N1CCN(CCO)CC1)Cc1ccc(F)cc1S2 (configuration not stated)	1.0	2.0	-24.6	-14.2	-3.6	33.7
Cc1ccc(NC(=O)CC2Nc3ccccc3NC2=O)cc1Cl (configuration not stated)	5.7	43.4	-201.0	-51.8*	nt	-57.2
Cc1cc(O)c2c(c1O)C(=O)[C@]13C(=C2O)C(=O)[C@@H]2[C@@H](O)[C@H]1[C@@H]1[C@H](O)[C@H]3C(=O)C3=C(O)c4c(O)cc(C)c(O)c4C(=O)[C@]312	65.0*	53.0*	-21.5	-19.4	28.5	30.3
CN(C)c1ccc(-c2ccnc3c2CC(C)(C(=O)Nc2cccc(C(F)(F)F)c2)O3)cc1 (configuration not stated)	-0.6	22.1	2.6	13.5	3.7	19.7
CC(C)NC(=O)N(O)C1N(Cc2ccc3c(c2)OCO3)C(=S)SC1(C)C (configuration not stated)	58.1*	-13.5	8.2	0.2	-7.3	3.6
COc1ccc(-c2sc3ccccc3c2-c2ccc(OCCN(C)C)cc2)cc1	-46.8	44.3	22.5	-46.6	26.2	100.7*
CCN(CC)C(=O)c1[nH]cnc1C(=O)Nc1ccccc1F	-7.5	-41.4	5.4	-0.3	4.5	2.1
CCOC(=O)c1c(-c2ccccc2Cl)csc1NC(=O)CSc1nc(C)cc(=O)[nH]1	12.2	6.0	14.6	10.1	59.4*	28.7
CC(=O)c1ccc2c(c1)N(CCCN1CCC(CCO)CC1)c1ccccc1S2	-24.7	-3.0	-12.0	1.2	2.5	10.8
O=C(NCCN1CCN(c2ccccc2F)CC1)c1ccc2nc3ccccc3c(=O)n2c1	67.1*	12.2	-24.5	-21.7	21.5	23.5
CC(=O)N1CCN(c2ccc(NC(=O)c3ccc4c(c3)OCCO4)cc2Cl)CC1	-13.6	-3.5	-118.8	9.2	7.4	-83.6
CCN1CCN(Cc2ccc(NC(=O)c3cc(NC(=O)c4cnn(-c5ccccc5)c4N)cc(OC)c3)cc2C(F)(F)F)CC1	-73.3	45.1	-18.5	-7.7	-35.9	-33.7
O=C(/C=C/c1cccc(Br)c1)c1ccc2c(c1)OCO2	60.0*	-10.7	-187.5	-15.7	-0.8	3.0
Cc1cc(NC(=O)CCC(=O)N(c2ccccc2)C(C(=O)NC2CCCC2)c2ccc(F)cc2)no1 (configuration not stated)	-4.4	-0.2	6.6	-1.7	-14.7	18.7
Cn1c(CCN2CCN(c3ccccn3)CC2)nc2cc(NC(=O)COc3ccc(Cl)cc3)ccc21	54.2*	22.9	22.3	-11.7	50.1*	52.2*
CN(C)c1ccc(-c2nnc(-c3cccs3)o2)cc1	62.8*	2.5	-163.4	-19.6	18.2	-148.4
COc1ccc(C(=O)C(CN2CCOCC2)c2ccccc2)cc1F (configuration not stated)	28.9	36.1	30.6	-35.1	17.7	95.2*
CC(C)C(NC(=O)c1c(F)cccc1F)C(=O)OCN1C(=O)c2ccccc2C1=O (configuration not stated)	-10.3	2.4	-1.6	0.1	-12.3	12.8
